Source: PubChem BioAssay (NCI)
The panel holds about 83,000 compounds, 20% with a hit somewhere; the sample as a whole holds those more often.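 Activity criterion: percent growth below 10, measured after cells in 96-well plates were exposed to a single compound concentration for 48 hours.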 Active and inactive are the calls of the source.

How the values were obtained:
Experiment in all cases: NCI-60 one-dose screen, 48 h (100 = growth as untreated, 0 = no growth, -100 = all killed)
Conditions in all cases: 10 µM unless noted
[1] = system: HCT-15 colon
[2] = system: HT29 colon
[3] = system: SNB-75 CNS
[4] = system: SNB-19 CNS
[5] = system: U251 CNS
[6] = system: PC-3 prostate
[7] = system: SK-MEL-5 melanoma
[8] = system: UACC-62 melanoma
[9] = system: LOX IMVI melanoma
[10] = system: SK-MEL-28 melanoma

Measured: growth

O=C1c2c(c3c4ccc(Br)cc4oc3c3[nH]c4ccccc4c23)C(=O)N1O
inactive: [1] 19% | [4] 29.7% | [5] 22.8% | [6] 40.9%
active: [2] 8.99% | [3] 4.21% | [7] -71.8% | [8] -2.55% | [9] 6.55% | [10] -0.104%

COC(=O)/C=C1/SC(=Nc2ccc(C)cc2)N(CCc2c[nH]c3ccc(O)cc23)C1=O
active: [9] -17.8%
inactive: [1] 14.7% | [2] 90.9% | [3] 52% | [4] 51.8% | [5] 34.7% | [6] 39% | [7] 50.5% | [8] 42.2% | [10] 48.4%

Cc1ccc(-c2csc(NC(=O)CN3CCN(c4cc5c(cc4F)c(=O)c(C(=O)O)cn5C4CC4)CC3)n2)cc1
inactive: [1] 10.2% | [3] 20.1% | [4] 27.7% | [8] 19.1% | [10] 41%
active: [2] 0.375% | [5] 7.62% | [6] 6.64% | [7] -26.4% | [9] 0.737%

C#CCOc1ccc2ncnc(Nc3ccc(NC(=O)CCl)cc3)c2c1
inactive: [3] 42% | [10] 36.2%
active: [1] -32.4% | [2] -60% | [4] -22.2% | [5] -83.7% | [6] 6.66% | [7] -90.6% | [8] -10.1% | [9] -80.1%

CCN(c1ccc(Cl)cc1)c1nc(-c2ccc([N+](=O)[O-])cc2)cs1
inactive: [1] 98.1% | [2] 91% | [3] 96.8% | [4] 95.4% | [5] 102% | [6] 92.6% | [7] 99.7% | [8] 79.8% | [9] 93% | [10] 105%

COc1ccc(/C(C)=C(/c2ccc(OCCCN(C)C)cc2)c2ccc(OC(=O)Cc3ccccc3)cc2)cc1
inactive: [1] 54.6% | [3] 79% | [4] 90% | [5] 55.1% | [6] 71.9% | [7] 79.5% | [8] 70.2% | [10] 70.8%
active: [2] 7.51% | [9] -5.23%

CNc1nc(S(=O)c2ccc(C#N)cc2)nc2ccccc12 (stereo not given)
inactive: [1] 81% | [2] 81.8% | [3] 60.5% | [4] 90.8% | [5] 83.1% | [6] 89.2% | [7] 83.6% | [8] 81% | [9] 76.5% | [10] 94.4%

CC(C)N1CCN(Cc2ccc3c(NNC(=O)c4ccccc4)nc4cc(F)ccc4n23)CC1
inactive: [1] 31.7% | [2] 31.3% | [3] 54.7% | [4] 29.7% | [5] 17% | [6] 36.9% | [10] 29.5%
active: [7] -8.08% | [8] 7.2% | [9] 6.12%

CC1Cc2c(Cl)ncnc2N(C)c2ccc(F)cc21 (stereo not given)
inactive: [1] 106% | [2] 90.6% | [3] 59.8% | [4] 104% | [5] 89.7% | [6] 87.5% | [7] 76.9% | [8] 99.6% | [9] 92.3% | [10] 86.5%

Oc1c(Cl)cc(Cl)c2ccc(Cn3cc(-c4ccc(C(F)(F)F)cc4)nn3)nc12
inactive: [1] 31.3% | [2] 74.2% | [3] 74.1% | [4] 93.3% | [5] 99.8% | [6] 74.6% | [7] 98.8% | [8] 73.9% | [10] 51.2%
active: [9] 9.23%

COCCn1cc(-c2nc(-c3cc4cccnc4n3CCOC)cs2)c2cc(OC)ccc21
inactive: [1] 17% | [2] 21.9% | [3] 62.6% | [4] 91.1% | [5] 69.8% | [6] 29.3% | [7] 36.7% | [8] 80.7% | [9] 15.4% | [10] 87.2%

Cc1nc(N2CCOCC2)sc1S(N)(=O)=O
inactive: [1] 105% | [2] 102% | [4] 102% | [5] 92.9% | [6] 92.3% | [7] 100% | [8] 94% | [9] 95.8% | [10] 104%
active: [3] -0.593%

O=C(Nc1ncc(Cc2ccc(Cl)c(C(F)(F)F)c2)s1)c1ccc2nnsc2c1
inactive: [1] 40.4% | [2] 57.7% | [3] 90.8% | [4] 46.2% | [5] 42.7% | [6] 38.3% | [7] 38.3% | [9] 29.3% | [10] 54.7%
active: [8] 6.95%

Brc1ccc2[nH]cc(-c3nonc3-c3c[nH]c4ccccc34)c2c1
inactive: [1] 19.5% | [2] 11.2% | [3] 46.5% | [4] 63.8% | [5] 43.3% | [6] 35.2% | [7] 59.7% | [8] 39.2% | [10] 77.6%
active: [9] 2.2%

O=C(CN1C(=O)CCC1=O)Nc1ncc(Cc2ccc(F)cc2)s1
inactive: [1] 102% | [2] 106% | [3] 94.3% | [4] 96.3% | [5] 97.5% | [6] 92.4% | [7] 99.6% | [8] 92.1% | [9] 94.3% | [10] 106%

CC(=O)c1cc(O)c2ccccc2c1O
inactive: [1] 98.9% | [2] 111% | [3] 70.7% | [4] 100% | [5] 98.2% | [6] 85.7% | [7] 86.4% | [8] 101% | [9] 78.5% | [10] 137%

CCCCC[C@@H]1Cc2cc(O)c(C(=O)O)c3c2[C@H](C[C@]2(OC[C@@H](CC(=O)[C@@](C)(CC)C(=O)OC)[C@@H]2C)O3)O1
inactive: [1] 91.6% | [2] 116% | [3] 96.9% | [4] 94.3% | [5] 103% | [6] 106% | [7] 108% | [8] 88.9% | [9] 103% | [10] 118%

O=C(/C=C/c1ccc(Cl)cc1)c1cccc(Nc2nc(Nc3ccccc3)nc(Nc3ccccc3)n2)c1
inactive: [1] 83.9% | [2] 99.1% | [3] 71.9% | [4] 111% | [5] 82.7% | [6] 87.9% | [7] 85.6% | [8] 96.9% | [9] 88.2% | [10] 100%

Cc1nc2sc(C(=O)Nc3cccc(Cl)c3C)c(N)c2cc1C(=O)c1ccccc1
inactive: [4] 12.7% | [5] 15.6% | [8] 17% | [9] 35.8% | [10] 42.7%
active: [1] 9.29% | [2] 3.07% | [3] 7.46% | [6] 6.12% | [7] 9.08%

COc1cccc(NC(=O)Cn2cc(CN3CCN(c4ccnc5cc(Cl)ccc45)CC3)nn2)c1
inactive: [1] 89.8% | [2] 98% | [3] 75.5% | [4] 88.7% | [5] 96.3% | [6] 67.4% | [7] 59.3% | [8] 75.8% | [9] 86.8% | [10] 102%

Cc1nc2sc(C(=O)Nc3ccccc3)c(N)c2cc1C(=O)c1ccccc1
inactive: [1] 24.4% | [2] 22.9% | [3] 26.2% | [4] 21.3% | [5] 25.4% | [6] 33.4% | [7] 31.9% | [8] 17.4% | [9] 50% | [10] 46.8%

N=C(N)c1ccc(-c2ccc(-c3ccc(Cl)cc3)s2)nc1
inactive: [3] 95.8% | [4] 49.9% | [7] 82.8% | [8] 89.9% | [10] 108%
active: [1] -78.1% | [2] -38.1% | [5] -68.1% | [6] -75.3% | [9] -89%

Cn1cc(-c2nc(-c3c[nH]c4ccncc34)cs2)c2ccccc21
active: [1] -21.6% | [2] 0.469% | [5] -43.8% | [9] -78% | [10] -79.8%
inactive: [3] 91% | [4] 88.4% | [6] 61.5% | [7] 55.2% | [8] 94.6%

CCCCN1C(=O)/C(=c2\sc3n(c2=O)C2C(NN=3)N(CC)C(=O)N2CC)c2ccccc21 (stereo not given)
active: [1] 8.29% | [2] 0.704% | [3] -17.6% | [5] 5.8%
inactive: [4] 25% | [6] 20.7% | [7] 29.2% | [8] 18.9% | [9] 20.1% | [10] 48.1%

Cc1noc(C)c1C(=O)OCc1coc2ccccc2c1=O
inactive: [1] 52.5% | [2] 66% | [3] 81.6% | [4] 82.7% | [5] 72.8% | [6] 70.1% | [7] 80% | [8] 54.7% | [9] 70.8% | [10] 86.8%
